# Sampled rows, rich in hits. Any-hit rate of the full collection: about 11%.
# IL-1B inflam inh: blocks inflammasome-driven IL-1 beta release | THP-1 LPS/ATP IL-1B secretion, AlphaLISA, 16 h; active compounds read low | activity change, % at 57.5 µM | 4.7% of 360,000 active | AID 743279; in the data active means activity change below about -50%; inconclusive means mostly about -30% to -49%; further: on the % scale 0 is the no-effect control and ±100 the full control effect
#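 Secreted IL-1B measured by AlphaLISA bead assay after 16 h compound exposure of THP-1 cells; compounds (final up to 57.5 uM) added 1 h before LPS (250 ng/mL) and ATP (1.25 mM) stimulation; lower signal means less secretion.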
# MCF10A rerep: inducers of DNA re-replication in MCF 10A breast cells; AID 624296; 2.9% of 350,000 active; MCF 10A DNA re-replication, Hoechst nuclear intensity, 48 h; Potency, µM (titrated, usually from 46.1 µM), without a hit: at the top dose activity, positive = re-replication, actives largely listed as activators; further: potency means the concentration at half of the fitted maximal effect; % of control where 0% means no effect; nearly all actives have a fitted effect of over 50% in size
# VP16 counter: inhibits Gal4-VP16 luciferase reporter, ROR gamma counter-screen | 3.5% of 310,000 active | AID 2546 | Potency, µM (highest dose often 53.6 µM), without a hit: top-dose activity, negative = inhibition, actives largely listed as inhibitors | Drosophila S2 Gal4-VP16 UAS-luciferase, luminescence, 20 h;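 further: Gal4-VP16 expression switched on by copper sulfate through the metallothionein promoter; potency means the concentration at half of the fitted maximal effect; on the % scale 0 is the no-effect control and ±100 the full control effect; nearly all actives have a fitted effect of over 50% in size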
# RORgamma inh: blocks mouse ROR gamma transcriptional activity. Potency, µM (highest dose often 53.6 µM), without a hit: at the highest dose activity change, negative = inhibition, usual class: inhibitors. Drosophila S2 Gal4-RORgamma UAS-luciferase reporter, 20 h. 5.4% of 310,000 active. P51450; further: potency means the concentration at half of the fitted maximal effect; on the % scale 0 is the no-effect control and ±100 the full control effect; nearly all actives have a fitted effect of over 60% in size
# Target sequence (P51450 whole entry, looked up, the tested form may be a part): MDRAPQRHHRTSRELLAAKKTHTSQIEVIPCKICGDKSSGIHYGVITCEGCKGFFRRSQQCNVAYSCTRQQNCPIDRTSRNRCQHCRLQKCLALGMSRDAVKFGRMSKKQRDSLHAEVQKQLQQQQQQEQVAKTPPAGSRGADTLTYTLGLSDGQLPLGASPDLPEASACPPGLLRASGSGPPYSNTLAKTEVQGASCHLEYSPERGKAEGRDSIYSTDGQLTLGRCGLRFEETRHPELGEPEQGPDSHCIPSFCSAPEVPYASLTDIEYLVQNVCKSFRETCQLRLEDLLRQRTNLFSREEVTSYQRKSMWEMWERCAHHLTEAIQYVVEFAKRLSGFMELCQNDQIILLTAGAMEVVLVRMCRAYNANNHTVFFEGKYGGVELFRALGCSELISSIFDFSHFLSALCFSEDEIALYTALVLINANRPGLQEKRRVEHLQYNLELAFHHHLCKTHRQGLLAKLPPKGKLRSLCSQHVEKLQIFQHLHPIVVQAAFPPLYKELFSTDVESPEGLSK
#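 In this cell-based reporter format, copper sulfate (700 uM final) drives Gal4–ROR gamma fusion expression from a metallothionein promoter in Drosophila Schneider cells; compounds preincubated 1 hr, reporter read after 20 hr at ambient temperature.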
# SW480 rerep: DNA re-replication induction in SW480 cells | 1.8% of 340,000 active | SW480 DNA re-replication, Hoechst DNA content imaging, 48 h | Potency, µM (top dose mostly 46.1 µM), for inactives: at the highest dose re-replication activation, most hits filed as activators; further: potency means the concentration at half of the fitted maximal effect; % of control where 0% means no effect; nearly all actives have a fitted effect of over 55% in size
#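 250 cells/well; 23 nL cpd via pin tool; 48 hr, 37 C, 5% CO2; Hoechst 40 min; imager read of total nuclear intensity, ex 405/em 500-530 nm.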
# * marks the source's active call; other numbers are inactive results; i = inactive; ? = inconclusive; / = no result shown; ! = not active in a repeat; [ ] = another dose, or the depositor's remark. Unless noted, the call rests on the fitted dose curve; in most records, active means well fitted curve in the direction sought with a large enough effect; inconclusive means small, poorly fitted or top-dose-only effect, or another doubt; inactive means no such curve, though single readings can be large; an effect the other way counts as inactive or inconclusive.
SMILES,IL-1B inflam inh,MCF10A rerep,VP16 counter,RORgamma inh,SW480 rerep
Cc1cc(C)c2sc(N(CCN(C)C)C(=O)c3c(F)cccc3F)nc2c1,-71.1*,?,?,10.5%,?
O=C(NC(=S)Nc1ccccc1N1CCCC1)c1ccc(-c2cccc([N+](=O)[O-])c2)o1,?,4.2%,-22.9%,12.6%,20.6µM*
Cc1ccsc1CN(C)C(=O)CN1C(=O)NC(c2ccccc2)(c2ccccc2)C1=O,?,9.2%,/,/,-5.4%
O=c1oc2ccccc2c(O)c1Cc1cc(Cl)c2cccnc2c1O,139.3,5.8µM*,1.12µM*,0.794µM*,?
O=C1C=C(NCCc2cc(Br)c(O)c(Br)c2)C(=O)c2ncccc21,-104.7*,?,/,/,3.66µM*
CCOCC(=O)O,/,/,-2.5%,-8.8%,/
O=C(NNc1nc(-c2ccc(Br)cc2)cs1)c1ccco1,-1.8,2.59µM*,?,5.62µM*,?
C/C(=N\NC(=O)c1ccc(Cl)cc1)c1cccc(NC(=O)c2cccnc2)c1,-66.4*,8.1%,-6.7%,-5.4%,?
Cc1ccc(S(=O)(=O)N2CCOCC2)cc1NC(=O)CNCc1ccccc1Cl,-17.7,?,/,/,5.17µM*
COC(=O)C(C(=O)OC)c1ccccc1NS(=O)(=O)c1c(C)cc(C)cc1C,34.2,/,/,/,/
CC(NC(=S)Nc1ccccc1Cl)C(c1cccs1)N1CCCC1 (stereo not given),-10.4,?,?,7.94µM*,-0.4%
COc1cccc2cc(C(=O)Nc3ccccc3C)/c(=N/O)oc12,21.3,29.8%,1.0%,0.5%,?
CCOC(=O)/C=c1/s/c(=C/c2ccc3cc(OC)ccc3c2)c(=O)n1CC(=O)NCC1CCCO1 (stereo not given),0.0,?,/,/,3.66µM*
c1csc(COc2ccccc2CNC2CCCCC2)c1,-72.6*,17.8%,-2.8%,33.2%,16.8%
CCOc1ccc(N(C(=O)OC(C)(C)C)C(=O)c2ccc(O[Si](C)(C)C(C)(C)C)cc2)c(I)c1,/,/,-7.6%,-10.1%,/
COc1ccc(-c2ccc(SCc3ccccn3)nn2)cc1OC,-55.7*,?,-4.3%[10 µM],16.6%,-60.4%
CCCn1c(-c2ccc(F)cc2)nc2c(NCCCN(CCO)CCO)nc(C)nc21,/,/,9.0%,-1.6%,/
Cc1ccc(S(=O)(=O)N(CC(=O)Nc2ccccc2C(=O)O)c2cccc(Cl)c2C)cc1,14.7,16.4µM*,-8.4%,6.1%,/
CCN(CC)C(=O)Oc1ccc2c(=O)c(-c3ccc(OC)cc3)c(C)oc2c1,-7.1,?,4.6%,?,1.9%
Cc1cc(C)n2[nH]c(=O)c(N=Nc3cccc(Cl)c3)c2n1,13.7,1.8%,0.7%,8.91µM*,-9.7%
Cc1nn(-c2ccccc2)c(C)c1/C=N/NC(=O)c1cc(-c2ccc(Cl)s2)[nH]n1,-11.6,3.66µM*,-21.8%,?,5.17µM*
C#CCOCCOCCOCCNc1nc(N2CCN(C(=O)CCCCCCCCCCNC(=O)[C@@H](CCSC)n3cc(CCO)nn3)CC2)nc(N2CCN(C(=O)CCCCCCCCCCNC(=O)[C@H](CCC(=O)O)n3cc(CCCCCN)nn3)CC2)n1,-52.8*,6.0%,/,/,-5.2%
Cc1ccn2c(NC3CCCCC3)c(-c3cccc(SC4CCCCC4)c3)nc2c1,-75.0*!,?,/,/,?
CN(CCC(=O)Nc1ccc(Cl)cc1)Cc1ccccc1,-8.9,0.7%,-1.9%,-6.1%,-3.3%
O=C(Cc1cccc2ccccc12)Nc1ccccc1,-7.2,7.7%,/,/,6.1%
SMILES,IL-1B inflam inh,MCF10A rerep,VP16 counter,RORgamma inh,SW480 rerep
COc1cc(NC(=O)c2cccc(Cl)c2)c(OC)cc1NC(=O)CN1CCCCC1,-78.7*,?,-2.9%,3.7%,13.6%
O=C(O)c1cccc(Nc2ccnc(Nc3cccc(C(=O)O)c3)n2)c1,25.6,7.1%,-14.9%,-5.6%,-6.0%
COCCCNc1nnc(Cc2ccc(Cl)cc2)c(=O)[nH]1,24.3,0.517µM*,-4.1%,-8.3%,?
OCc1ccccc1-c1ccc2nncn2c1,33.2,/,/,/,/
CCOC(=O)/C=c1\s/c(=C\c2ccc(C(=O)OC)cc2)c(=O)n1CC(=O)Nc1ccccc1,3.2,?,-20.1%,-1.4%,10.6%
O=C(Nc1nc(=O)c2ccccc2s1)c1ccccc1,24.9,27.3%,6.31µM*,7.08µM*,1.0%
COc1cc(C(=O)Nc2ccccc2C(=O)NCc2cccnc2)cc(OC)c1OC,-57.9*,2.1%,10.6%,-0.8%,-8.2%
COc1ccc(-n2cc(CN(C)C(C)c3ccncn3)c(-c3cccc(F)c3)n2)cc1 (stereo not given),-51.4*,13µM*,-14.4%,-33.3%,7.4%
CCCNC(=O)C1(C)CCN(C(=O)c2c(F)ccc(C)c2F)C1 (stereo not given),-14.5,/,/,/,/
COc1cc(-c2c(-c3ccc4c(c3)OCO4)noc2-c2ccsc2)ccc1F,-16.5,?,1.2%,17.5%,2.0%
CN(C)c1ccc(NC(=S)NC(=O)/C=C/c2ccco2)cc1,3.2,?,9.3%,14.1µM*,-0.7%
Cc1nc(NCc2ccccn2)c2c3c(sc2n1)CCCC3,-54.0*,?,-4.1%,12.5%,9.0%
Cc1cc(C)c2c(n1)nn1c(NCCCn3ccnc3)cc(C)nc21,/,/,0.7%,-23.3%,/
CN(C)c1ccc(C2/C(=C(/O)c3ccc(Br)cc3)C(=O)C(=O)N2C)cc1 (stereo not given),-10.6,?,-0.1%,-4.2%,-10.0%
COc1ccc2c(Cl)c(C(=O)N/N=C/c3cccnc3)sc2c1,9.9,-2.4%,-17.6%,?,-0.5%
O=C(NCCCO)c1cc2c(cn1)[nH]c1ccccc12,?,-5.7%,-12.3%,2.2%,-1.6%
Cn1c(N2CCCC2)nc2c1c(=O)[nH]c(=O)n2C,23.2,-5.3%,-5.1%,-9.7%,-0.1%
Cc1ccc2cc(/C=C/C(=O)c3ccco3)c(Cl)nc2c1,/,8.2µM*,?,?,?
O=C1NC(=O)C2C3C=CC(C3)C12 (stereo not given),/,1.7%,4.3%,-7.2%,-6.7%
O=[N+]([O-])c1cccc(C2=N[C@@H](Cc3ccccc3)CO2)c1,/,/,8.7%,18.2%,/
Nc1nonc1-n1nnc(C(=O)N/N=C/c2cc(Br)ccc2O)c1CNc1ccccc1,69.0,7.31µM*,7.08µM*,5.01µM*,?
CC(C)(C)OC(=O)C[C@@H]1C/C=C\C[C@H](CC(=O)N(CCO)Cc2ccccc2)C(=O)N[C@H](Cc2ccccc2)COC1=O,-18.7,-1.0%,/,/,3.8%
N#Cc1cc2cc(Cl)ccc2[nH]c1=O,25.0,/,/,/,/
